Screen size: about 16,000 compounds; about 5,800 (36%) were called active. Roughly 23% stayed inconclusive and do not appear here. Some of the results follow. Unmarked numbers belong to inactive results. Calls come from the whole dose curve; as a rule, active = well fitted curve in the direction sought with a large enough effect; inconclusive = small, poorly fitted or top-dose-only effect, or effect the other way; inactive = no such curve, though single readings can be large or run the other way.
% is set by controls: 0 for no effect and ±100 for the full control effect.

The target of the assay is Cytochrome P450 2C19 (Homo sapiens) (UniProt P33261). The experiment in a line: Cytochrome panel assay with activity outcomes. As to conditions: recombinant CYP, pro-luciferin dealkylation, luminescence, p450-cyp2c19; series mostly up to 57.1 µM.
Sequence of Cytochrome P450 2C19 (Homo sapiens) (P33261 whole entry, looked up): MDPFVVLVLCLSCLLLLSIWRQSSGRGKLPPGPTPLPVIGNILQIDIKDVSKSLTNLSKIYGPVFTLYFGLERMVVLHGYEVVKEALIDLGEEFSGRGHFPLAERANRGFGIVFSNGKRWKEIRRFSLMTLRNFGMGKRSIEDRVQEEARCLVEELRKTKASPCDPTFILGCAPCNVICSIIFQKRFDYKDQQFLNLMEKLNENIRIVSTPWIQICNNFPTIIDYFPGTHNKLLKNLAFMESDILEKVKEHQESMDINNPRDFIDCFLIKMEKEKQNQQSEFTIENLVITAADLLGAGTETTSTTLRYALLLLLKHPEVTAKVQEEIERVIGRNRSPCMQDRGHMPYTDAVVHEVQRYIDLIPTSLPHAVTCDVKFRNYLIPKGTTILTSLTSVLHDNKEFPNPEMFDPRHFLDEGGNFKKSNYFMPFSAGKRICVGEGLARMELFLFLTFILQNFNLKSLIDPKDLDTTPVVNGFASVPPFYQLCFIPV
For orientation: AC50 means the midpoint of the concentration-response curve, whichever way the signal moves. `COc1ccc(CCC(C)Nc2cccc(F)c2)cc1` (configuration not stated): the AC50 was 0.891 µM (active).
Still for that read-out and setting: the result for `CCCCSc1nc(C)cc(C)c1S(=O)(=O)c1ccccc1C` reads 0.562 µM (active).
The same measure, in the same setting: the value for `COc1ccc(CC(=O)NCCN2CCCC2)cc1` was “inactive”; that for `Cn1ncc(Cl)c1C(=O)Nc1cccnc1` was “inactive”.
Still for that read-out and setting: the result for `O=c1c(-c2cc(F)cc(F)c2)nc2cncnc2n1Cc1ccccc1Cl` reads 1.58 µM (active); that for `O=C(NCCNc1ccc([N+](=O)[O-])cc1)c1ccccc1Br`, 7.94 µM (active); that for `c1ccc(-n2ncc3c2ncn2cnnc32)cc1`, “inactive”.
As to `CC[C@@]12CCCN3CCc4c(n(c5ccccc45)C(=O)C1)[C@H]32`, the activity, negative = inhibition was -19.6% [at 11.4 µM].
With `O=C1c2cccc3cccc(c23)C(=O)N1CC1CCN(CC(O)COc2ccc3ccccc3c2)CC1` (configuration not stated), the AC50 was 7.08 µM (active).
For the compound `O=C(COC(=O)c1cccc(S(=O)(=O)N2CCN(c3ccccc3)CC2)c1)NCc1ccco1`, the half-maximal activity concentration (AC50) is 0.708 µM (active).
Take `CCC(=O)O[C@@]1(C(=O)CCl)[C@@H](C)C[C@@H]2[C@H]3CCC4=CC(=O)C=C[C@@]4(C)[C@]3(F)[C@@H](O)C[C@@]21C`: the AC50 result is “inactive”.
As to `CC1(C)SC(=S)N(NC(=O)Nc2ccccc2)C1N(O)C(=O)Nc1ccccc1` (configuration not stated), the AC50 was 14.1 µM (active).
The same measure, in the same setting: the result for `COc1ccc2cc3cc(C(=O)NCc4ccccn4)oc3nc2c1` reads “inactive”; that for `CC(Oc1ccccc1)c1ccnn1S(=O)(=O)c1ccccc1` (configuration not stated), 2 µM (active); that for `O=C(COc1ccccc1Cl)NC(=S)Nc1cccc(NC(=O)c2ccccc2Cl)c1`, 0.631 µM (active).
Same read-out and setting: the result for `Cc1ccc(NC(=O)CN2C(=O)S/C(=C\c3cccn3C)C2=O)cc1` reads “inactive”; that for `Cc1noc(NS(=O)(=O)c2cccc3c(N(C)C)cccc23)c1C`, “inactive”.
As to `CCOC(=O)c1nn(-c2ccccc2)c(-c2ccccc2)c1C(=O)c1ccccc1`, the AC50 is 10 µM (active).
The same measure, in the same setting: the result for `CCNc1ncc2ncc(=O)n(Cc3ccc(F)cc3)c2n1` reads 15.8 µM (active).
Still for that read-out and setting: the value for `Cc1nn(-c2ccc(F)cc2)c(Cl)c1/C=C(\CCC(=O)O)c1nc2ccccc2s1` was 15.8 µM (active); that for `Cc1ccc(NC(=O)c2cccc(N(C)C)c2)cc1NC(=O)c1ccc(O)cc1` was “inactive”; that for `Cc1cccc(Cc2c(C)nc3nc(SCC(=O)NCc4ccco4)nn3c2C)c1` was 5.01 µM (active).
Consider `COC(=O)c1sccc1-c1ccc(C(=O)Nc2cccc(Cl)c2)o1`, for which the AC50 was 3.16 µM (active).
On the same count and under the same terms, the result for `CCCCN(C)CCCNC(=O)CCn1nc(-c2ccccc2)ccc1=O` reads “inactive”; that for `C1CCC(C(C[C@@H]2CCCCN2)C2CCCCC2)CC1`, “inactive”.
For the compound `O=C(Nc1ccc2oc(=O)c(C(=O)O)cc2c1)Oc1ccccc1`, the activity, negative = inhibition was 18.7% [at 11.4 µM].
For `CCNc1ncc2nc(CCc3ccccc3)c(=O)n(CCC#N)c2n1`, the AC50 was 15.8 µM (active).
The same measure, in the same setting: the value for `Cn1ncc2c(Nc3cccc(C(=O)O)c3)ncnc21` was “inactive”.
Still for that read-out and setting: the result for `CN(C)CCn1c(=O)n(Cc2ccco2)c(=O)c2c3c(sc21)CCCCC3` reads 15.8 µM (active).
Still for that read-out and setting: the value for `CCOC(=O)c1sc2nc3c(cc2c1N)COC(C)(CC)C3` (configuration not stated) was 25.1 µM (active); that for `CCN(CC)CCNc1ccc(CO)c2sc3ccccc3c(=O)c12` was “inactive”; that for `Cc1nc2cnc(Nc3ccccc3)nc2n(CCc2ccccc2)c1=O` was “inactive”.
`CC(C)N1CCC(=NNC(=O)c2ccc(Br)o2)CC1`: the AC50 result is “inactive”.
The same measure, in the same setting: the value for `CCNC(=O)C1CC(=O)OC12CCCCC2` (configuration not stated) was “inactive”.
In the case of `Cc1ccc(NC(=O)Nc2nc(-c3ccc(C)s3)cs2)cc1`, the AC50 was 6.31 µM (active).
Consider `Cc1ccc(OCC(O)Cn2c3ccccc3c3ccccc32)cc1` (configuration not stated), for which the AC50 was 1.26 µM (active).
Same read-out and setting: the value for `Cc1c(/C=N/NC(=O)c2ccc3c(c2)OCO3)cnn1C` was “inactive”; that for `CCOc1ccc2nc(SCc3ccccc3C#N)sc2c1` was 1.26 µM (active); that for `Cc1nn(CC(=O)NCc2ccccc2)c(C)c1[N+](=O)[O-]` was “inactive”.
The same measure, in the same setting: the result for `CC(C)CCNC1=NCCCCC1` reads “inactive”.
Same read-out and setting: the value for `COC(=O)c1cc(C#N)c(NCc2ccc(Cl)cc2Cl)nc1C` was “inactive”; that for `COc1ccc(CCN2C(=O)C(Oc3ccccc3C)C2c2ccc3c(c2)OCO3)cc1OC` (configuration not stated) was 0.501 µM (active); that for `O=c1[nH]ncn2cccc12` was “inactive”.
In the case of `Cn1c(=O)n(C)c2cc(/C=N/n3cnnc3)ccc21`, the AC50 was 17.8 µM (active).
On the same count and under the same terms, the value for `Cc1sc(N)c(C(=O)c2cccc(C(F)(F)F)c2)c1C` was “inactive”; that for `Cc1cc(C)c(Cn2cnc(-c3ccc([N+](=O)[O-])cc3)c2)c(C)c1` was 3.16 µM (active); that for `c1cncc(-c2cncnc2NC2CCNCC2)c1` was “inactive”.
Regarding `O=C(O)C[C@H](Cc1ccccc1Cl)C(=O)O`, the activity, negative = inhibition was 14.2% [at 11.4 µM].
Regarding `Cc1ccc(S(=O)(=O)NCC2CCC(C(=O)O)CC2)cc1` (configuration not stated), the AC50 result was “inactive”.
On the same count and under the same terms, the result for `CCN(CC)C(=O)CSc1nnc(-c2ccncc2)n1N` reads “inactive”.
The same measure, in the same setting: the value for `COc1cc(C2C(C#N)=C(N)OC3=C2C(=O)CCC3)cc(OC)c1OC(=O)N1CCOCC1` (configuration not stated) was “inactive”; that for `CC[N+](CC)(CC)CCOc1cccc(OCC[N+](CC)(CC)CC)c1OCC[N+](CC)(CC)CC` was “inactive”.
On the same count and under the same terms, the value for `CCC(=O)[C@@]1(C)[C@H](C)C[C@@H]2[C@@H]3CCC4=CC(=O)C=C[C@@]4(C)[C@H]3[C@H](O)C[C@]21C` was “inactive”; that for `CCn1c(=O)cc(OCC(=O)Nc2cccnc2)c2ccccc21` was “inactive”; that for `CC(=O)Nc1ccc(NC(=O)CSc2ncnn2-c2ccccc2)cc1` was 25.1 µM (active).
On to `O=C(O)c1c(-c2c3ccc(=O)cc-3oc3cc(O)ccc23)cc2ccccc2c1-c1ccccc1`, for which the activity, negative = inhibition is 25.6% [at 11.4 µM].
With `O=[N+]([O-])c1ccc(/C=N/n2c(COc3ccccc3)n[nH]c2=S)cc1`, the AC50 is 11.2 µM (active).
Same read-out and setting: the result for `COc1ccc(NC(=O)c2ccc(COc3ccccc3)o2)cc1` reads 5.62 µM (active).
Same read-out and setting: the result for `Cc1ccc(COc2coc(CO)cc2=O)cc1` reads 14.1 µM (active); that for `NC1CCN(c2cccc(Cl)n2)CC1`, “inactive”.
Still for that read-out and setting: the value for `Cc1onc(-c2c(Cl)cccc2Cl)c1C(=O)Nc1ccc2c(c1)OCO2` was 1.12 µM (active).
For the compound `O=C(O)c1ccccc1C1c2ccccc2Oc2ccccc21`, the activity, negative = inhibition was 9.43% [at 11.4 µM].
For the compound `CC1(C)C(=O)C(c2ccccc2)=C2CN3C(=O)N(CCc4ccccc4)C(=O)C3(Cc3ccc(C(F)(F)F)cc3)C=C21` (configuration not stated), the AC50 result is “inactive”.
Regarding `CC(C)Cn1cnc2c(SCc3ccccn3)nc(N)nc21`, the activity, negative = inhibition was 9.26% [at 11.4 µM].
For the compound `CCOC(=O)c1sc(NC(=O)CSc2nc(C)cc(C)c2C#N)c(C#N)c1C`, the AC50 is 5.62 µM (active).
Same read-out and setting: the value for `Cn1c(SC2=CS(=O)(=O)c3ccccc32)nc2ccccc21` was 17.8 µM (active); that for `CCOC(=O)C(/C(N)=N/C(=O)Nc1ccccc1)=C(\C)O` was 17.8 µM (active); that for `Cc1cccc(Nc2cc(Cl)nc(SCC(=O)O)n2)c1C` was “inactive”.
The same measure, in the same setting: the result for `COc1cccc(/C=N/NC(=O)CO/N=C(\C)c2cccs2)c1OC` reads 12.6 µM (active).
Consider `CCOc1ccc(NC(=O)CSc2nc(C)c3c(c2C#N)CCCC3)cc1`, for which the AC50 is 2.82 µM (active).
On the same count and under the same terms, the result for `CC1CCCN(CCCNC(=O)C2CC(=O)N(c3ccc(F)c(Cl)c3)C2)C1` (configuration not stated) reads 31.6 µM (active); that for `CCCCN=c1sc(C(=O)OC)cc(=O)n1CCCC`, 2.24 µM (active).
Take `C#CCCCO/N=C1/[C@H]2O[C@@H]2[C@@H](O)[C@H]2[C@H]1CCn1c(=O)n([C@@H](CC)c3ccccc3)c(=O)n12`: the activity, negative = inhibition was -6.75% [at 11.4 µM].
Turning to `c1ccc2c(c1)c1ccccc1n2Cn1c2ccccc2c2ccccc21`, the half-maximal activity concentration (AC50) is 0.398 µM (active).
On the same count and under the same terms, the value for `CN(C)c1ccc(-c2ccc3ncnc(NCc4ccccc4)c3c2)cc1` was 7.94 µM (active).
Same read-out and setting: the result for `COc1ccc(CNc2ncnc3ccc(-c4ccc(N(C)C)cc4)cc23)c(OC)c1` reads 3.98 µM (active); that for `O=c1nc2ccccc2c2n1C[C@H](CN1CCN(c3ccccc3)CC1)N2`, “inactive”.
The same measure, in the same setting: the value for `Cn1cccc1C(=O)N1CCC2(CCCN(c3ccc(-c4ccccc4)cc3)C2)CC1` was “inactive”.
Consider `CN(C)c1oc(-c2ccccc2)nc1C#N`, for which the AC50 was 15.8 µM (active).
Still for that read-out and setting: the result for `Cc1ccc(C)c(-c2cc(C(=O)Nc3nccs3)c3ccccc3n2)c1` reads 10 µM (active); that for `C=CCNC(=S)N/N=C/c1ccc(OCc2ccccc2)cc1`, “inactive”; that for `Cc1ccc(CN2CC34C=CC(O3)C(C(=O)NCc3ccco3)C4C2=O)cc1` (configuration not stated), 14.1 µM (active).
The same measure, in the same setting: the result for `COc1cccc(Nc2ncc3nc(-c4cccs4)c(=O)n(CCC#N)c3n2)c1` reads “inactive”; that for `CN1CCN(c2ncc3nc(-c4ccccc4)c(=O)n(CCc4ccccc4)c3n2)CC1`, “inactive”.
Still for that read-out and setting: the result for `CC(C)NNC(=O)c1ccncc1` reads “inactive”.
Consider `O=C(O)[C@@H]1[C@@H]2C[C@H]([C@@H](Br)[C@H]2N2C(=O)CCC2=O)[C@@H]1C(=O)O`, for which the activity, negative = inhibition was 39.9% [at 11.4 µM].
Still for that read-out and setting: the value for `CCOc1cc(CC(=O)N[C@@H](CC(C)C)c2ccccc2N2CCCCC2)ccc1C(=O)O` was 18.6% [at 25.6 µM].
With `Cc1cc(C)n(-c2nc3ccccc3c(=O)n2OCc2ccc(Cl)cc2)n1`, the half-maximal activity concentration (AC50) was 0.398 µM (active).
The same measure, in the same setting: the value for `CCc1ccc2c(-c3cccc(Cl)c3)nc(=O)n(CC)c2n1` was “inactive”; that for `COc1cccc(-c2cc(C(=O)N/N=C/c3ccc(OC)c(COC(C)=O)c3)c3ccccc3n2)c1` was 2.51 µM (active); that for `Cc1cc(=O)[nH]c(-n2[nH]c(C)cc2=O)n1` was “inactive”.
The same measure, in the same setting: the value for `O=C(NCCCN1CCCCCC1)[C@@H](c1ccccc1)C1CCCCC1` was “inactive”.

The record behind these values is PubChem BioAssay AID1851 (National Center for Advancing Translational Sciences (NCATS), 2009).
